High-throughput results from PubChem BioAssay.
Sampled rows, rich in hits. Any-hit rate of the full collection: about 6.7%.
T cruzi growth-1: T. cruzi intracellular proliferation inhibitors, primary screen, cell-based, beta-gal Tulahuen parasites, NIH3T3 host, luminescence | T. cruzi beta-gal in NIH3T3, GalScreen luminescence, 90 h | inhibition, % at 8.34 µM | hit rate 5.9% among 77,000 | AID 624255, 2012;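 active means mean inhibition above about 93%, with at least 55% of replicates each passing it, limit read from the data, passing the limit was not always enough; inconclusive means only one of those two conditions holds; inactive means neither condition holds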
Pf Dd2 growth: P. falciparum Dd2 growth inhibitors, primary screen, SYBR Green fluorescence, single dose replicates; activity change, % at 10 µM; 72 h; active compounds read low; hit rate 2.3% among 94,000; in the data active means activity change below about -80%; inconclusive means no clear call, values can overlap the other calls
C diff HTS: C. difficile growth inhibitors, primary screen, HTS. Clostridium difficile clinical isolate growth, OD600, 24 h; active compounds read low. growth activity, negative = inhibition, % at 16 µg/mL (by protocol). hit rate 0.25% among 86,000. AID 1259249, 2017;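 active means mean growth activity at or below -80% and every replicate also at or below -80%; inconclusive means mean at or below -80% but some replicate above -80%; inactive means mean growth activity above -80%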;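 further: 0% = DMSO wells and -100% = levofloxacin 16 µg/mL wells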
T cruzi growth-2: T. cruzi intracellular proliferation inhibitors, confirmation, cell-based, NIH3T3 host, beta-gal parasite, luminescence, cherry-pick | T. cruzi beta-gal in NIH3T3, GalScreen luminescence, 90 h | inhibition, % at 8.35 µM | hit rate 72% among 5,600 | shares compounds with T cruzi growth-1;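 active means mean replicate inhibition above about 95% and at least 55% of replicates individually reaching it, limit read from the data; inconclusive means only one of the two criteria is met; inactive means neither criterion is met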
T cruzi growth-3: inhibitors of intracellular T. cruzi replication, confirmation, NIH3T3 host cells, beta-gal parasites, cherry-pick, set 2 | shares compounds with T cruzi growth-1 | T. cruzi beta-gal in NIH3T3, GalScreen luminescence, 90 h | inhibition, % at 2.09 µM | hit rate 21% among 5,600 | AID 651740, 2012;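 active means mean inhibition above about 95%, with at least 55% of replicates also reaching it, limit read from the data; inconclusive means meets just one of the two conditions; inactive means meets neither condition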;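 further: plate controls were neutral control median for no effect and positive control median for full effect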
3T3 cytotox: cytotoxicity in mouse NIH/3T3 fibroblasts, confirmation, cytotoxicity control for T. cruzi proliferation inhibitor project, cell-based, cherry-pick, single point | shares compounds with T cruzi growth-1 | hit rate 14% among 5,600 | NIH/3T3 viability, CellTiter-Glo ATP luminescence, 90 h | cytotoxicity (signal decrease), % at 8.35 µM;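 active means mean signal decrease across replicates above about 35% based on untreated-well scatter, with enough replicates individually passing, limit read from the data; inconclusive means no rule stated though some were filed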;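 further: 0% = median of neutral control wells and 100% = median of positive control wells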
3T3 cytotox 2: NIH/3T3 fibroblast cytotoxicity, confirmation, cytotoxicity control, cell-based, cherry-pick, single point, set 2 | shares compounds with T cruzi growth-1 | NIH/3T3 viability, CellTiter-Glo ATP luminescence, 90 h | inhibition, % at 24.9 µM | hit rate 56% among 5,600;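 active means mean loss of cell viability signal at or above a set limit, and enough replicates individually reaching it; inconclusive means meets only the mean limit or only the replicate share; inactive means meets neither condition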;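 further: 0% = median of neutral control wells and 100% = median of positive control wells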
Numbers without * were called inactive; u = inconclusive; x = not tested or not shown; ! = not confirmed by another sample.

SMILES	T cruzi growth-1	Pf Dd2 growth	C diff HTS	T cruzi growth-2	T cruzi growth-3	3T3 cytotox	3T3 cytotox 2
COC(=O)C[C@@H]1C=C[C@@H](NC(=O)c2ccccc2)[C@@H](CO)O1	22	-3	x	x	x	x	x
C[C@H]1CCCCO[C@H](CN(C)S(=O)(=O)c2ccc(F)cc2)[C@@H](C)CN([C@@H](C)CO)C(=O)c2cc(NC(=O)c3ccccc3)ccc2O1	x	-75	-8	x	x	x	x
Cc1ccc(S(=O)(=O)N(C)C[C@H]2Oc3cc(C#CC4CCCC4)ccc3S(=O)(=O)N([C@H](C)CO)C[C@H]2C)cc1	126*	-48	13	97*!	117*	21	38*!
N#C[C@@H]1[C@@H](c2ccc(C3=CCCCC3)cc2)[C@@H](CO)N1S(=O)(=O)c1ccccc1	96*	-38	9	102*	56	55*	60*
Cc1noc(C)c1NC(=O)N(C)C[C@@H]1Oc2ccc(NC(=O)Cc3cn(C)c4ccccc34)cc2C(=O)N([C@H](C)CO)C[C@@H]1C	-142	-2	x	x	x	x	x
CCC(=O)N1[C@@H](CO)[C@@H](c2ccccc2)C12CN(Cc1nccs1)C2	x	-12	-6	x	x	x	x
COc1ccc(NC(=O)Nc2ccc3c(c2)C(=O)N([C@H](C)CO)C[C@H](C)[C@H](CN(C)Cc2ccc(Cl)c(Cl)c2)OCCCC[C@H](C)O3)cc1	126*	14	-1	95*	114*	5	16
CS(=O)(=O)N1[C@H](C#N)[C@H](c2ccccc2-c2ccccc2F)[C@@H]1CO	x	-2	3	x	x	x	x
COc1ccc2c3c(n(C)c2c1)[C@H](CO)NCC31CCN(S(=O)(=O)c2cccc(C)c2)CC1	x	-80	-2	x	x	x	x
COc1ccc(NC(=O)N2CCCCN3[C@@H](CO)[C@@H](c4ccc(-c5ccccc5C)cc4)[C@@H]3C2)cc1	108*	-18	45	83	82	111*	102*
Cc1cccc(S(=O)(=O)N2CCCCN3[C@H](CO)[C@@H](c4ccc(-c5ccccc5)cc4)[C@@H]3C2)c1	105*	-57	-6	99*	64	26	11
CCC(=O)N(C)C[C@H]1Oc2ncc(C3=CCCC3)cc2C(=O)N([C@H](C)CO)C[C@@H]1C	0	46	-2	x	x	x	x
N#C[C@@H]1[C@@H](c2ccccc2)[C@@H](CO)N1S(=O)(=O)c1ccc(-c2ccccc2)cc1	103*	48	18	100*	26	17	20
N#C[C@@H]1[C@@H](c2ccc(-c3cccc(F)c3)cc2)[C@H](CO)N1c1nc(-c2ccccc2)cs1	x	-12	11	x	x	x	x
COc1cccc(C#Cc2ccc3c(c2)O[C@H](CN(C)C)[C@H](C)CN([C@@H](C)CO)S3(=O)=O)c1	23	-65	-3	x	x	x	x
CN1CCN(C(=O)C[C@H]2C[C@H]3c4cc(NC(=O)Nc5ccc(C(F)(F)F)cc5)ccc4O[C@H]3[C@H](CO)O2)CC1	-12	-58	0	x	x	x	x
C[C@H]1CN([C@@H](C)CO)C(=O)c2cc(C#Cc3ccccc3F)cnc2O[C@@H]1CN(C)C(=O)Cc1ccncc1	95*	-75	2	u	48	-3	12
Cc1noc(C)c1S(=O)(=O)N(C)C[C@@H]1OCCCC[C@@H](C)Oc2ccc(NC(=O)Nc3cccc4ccccc34)cc2C(=O)N([C@@H](C)CO)C[C@H]1C	104*	-42	-1	84	55	-14	-5
C[C@H](CO)N1C[C@H](C)[C@H](CN(C)Cc2ccc(-c3ccccc3)cc2)Oc2ccc(NS(=O)(=O)c3cccs3)cc2C1=O	56	-11	8	x	x	x	x
COc1ccc(S(=O)(=O)N2CC[C@H]3[C@H](CO)Nc4ccc(Br)cc4[C@H]32)cc1	22	28	-3	x	x	x	x
CC(C)NC(=O)N(C)C[C@H]1Oc2cc(C#Cc3cccc(F)c3)ccc2S(=O)(=O)N([C@@H](C)CO)C[C@@H]1C	116*	-22	-8	99*	59	22	45*
C[C@H](CO)N1C[C@H](C)[C@@H](CN(C)C(=O)Nc2ccc(F)cc2)OCCCC[C@H](C)Oc2ccc(NC(=O)Nc3ccc(C(F)(F)F)cc3)cc2C1=O	92	-63	0	x	x	x	x
O=C(C[C@H]1CC[C@H](NC(=O)Nc2cccc(F)c2)[C@H](CO)O1)NCC1CCCCC1	x	3	3	x	x	x	x
CC(C)CC#Cc1ccc2c(c1)O[C@H](CN(C)CC1CCOCC1)[C@@H](C)CN([C@@H](C)CO)S2(=O)=O	106	-70	16	x	x	x	x
COc1ccc2c3c([nH]c2c1)[C@H](CO)N(C(=O)C1CCCCC1)CC31CCN(C)CC1	x	17	-8	x	x	x	x
SMILES	T cruzi growth-1	Pf Dd2 growth	C diff HTS	T cruzi growth-2	T cruzi growth-3	3T3 cytotox	3T3 cytotox 2
C[C@H]1CN([C@@H](C)CO)C(=O)c2cc(C#Cc3ccccc3)cnc2O[C@@H]1CN(C)C(=O)C1CC1	46	-18	-8	x	x	x	x
CC(=O)N1[C@@H]2Cn3c(ccc(C4=CCCCC4)c3=O)[C@H]1[C@@H](C(=O)N[C@H](C)c1ccccc1)[C@@H]2CO	24	x	-17	x	x	x	x
C[C@@H]1CCCCO[C@@H](CN(C)CC2CC2)[C@H](C)CN([C@@H](C)CO)C(=O)c2cc(NC(=O)CCC(F)(F)F)ccc2O1	38	-7	3	x	x	x	x
CCCNC(=O)N1[C@@H]2c3ccc(-c4ccccc4OC)c(=O)n3C[C@H]1[C@H](CO)[C@H]2C(=O)NCC	107*	x	-2	-9	-2	-8	-6
CO[C@@H]1CN(C)C(=O)c2cc(NC(C)=O)ccc2OC[C@H](C)N(Cc2nccs2)C[C@@H]1C	-49	0	-1	x	x	x	x
COc1ccc(S(=O)(=O)N2CCCCN3[C@H](C2)[C@@H](c2ccc(C#CC(C)C)cc2)[C@@H]3CO)cc1	105*	-25	13	102*	112*	22	97*
CCCNC(=O)N1CC2(CCN(Cc3cccc(OC)c3)CC2)c2c(n(C)c3cc(OC)ccc23)[C@H]1CO	x	-72	1	x	x	x	x
C[C@@H]1CN([C@@H](C)CO)C(=O)Cc2cc(NC(=O)Nc3ccc(C(F)(F)F)cc3)ccc2O[C@H]1CN(C)Cc1ccc2c(c1)OCO2	93	-73	40	x	x	x	x
C[C@H](CO)N1C[C@H](C)[C@H](CN(C)C(=O)Nc2ccc(F)cc2)Oc2cc(-c3ccc(F)cc3)ccc2S1(=O)=O	119*	-51	x	104*	74	11	56*
